Measurements from paper PMC7862700, “An all-to-all approach to the identification of sequence-specific readers for epigenetic DNA modifications on cytosine”.

Legend:
Assay in all cases: DAPPL (digital affinity profiling via proximity ligation, sequencing); 10 mM Tris-HCl pH 7.5, 50 mM NaCl, 1 mM DTT, 4% glycerol, room temperature, 30 min; GST-TFs on glutathione beads, 16-mer random dsDNA library, 0.1% formaldehyde crosslink after washing; high values mean tight binding
Details in all cases: protein: recombinant; tags: N-terminal GST; dsDNA, one strand shown
ETV1 = ETV1 (Homo sapiens, UniProt P50549 1-477)
Sequence of ETV1 (P50549 whole entry, the tested form may be a part): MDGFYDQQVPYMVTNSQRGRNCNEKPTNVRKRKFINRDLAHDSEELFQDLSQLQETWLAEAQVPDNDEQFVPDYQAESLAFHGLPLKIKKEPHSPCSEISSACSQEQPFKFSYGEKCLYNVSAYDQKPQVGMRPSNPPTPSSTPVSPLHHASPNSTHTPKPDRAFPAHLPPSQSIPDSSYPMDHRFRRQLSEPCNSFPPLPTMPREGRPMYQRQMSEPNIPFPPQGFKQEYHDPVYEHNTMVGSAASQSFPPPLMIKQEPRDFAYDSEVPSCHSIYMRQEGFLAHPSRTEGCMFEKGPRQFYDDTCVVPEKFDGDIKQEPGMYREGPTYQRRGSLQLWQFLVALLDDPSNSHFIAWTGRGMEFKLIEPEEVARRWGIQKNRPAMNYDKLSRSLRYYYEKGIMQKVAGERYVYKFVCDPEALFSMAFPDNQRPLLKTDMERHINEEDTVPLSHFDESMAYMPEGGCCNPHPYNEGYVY
Summary of the method: (§1)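 Sequencing on an Illumina NextSeq500 followed washing, crosslinking with 0.1% formaldehyde, proximity ligation (BsaI/T4 ligase, 1 h, 37 °C) and PCR amplification of pools that had been incubated for 30 min at room temperature with 200 nmole of a random double-stranded 16-mer DNA library in Tris/NaCl/DTT/glycerol buffer. Each pool held DNA-barcoded human transcription factors, expressed in yeast as GST fusions and captured on glutathione beads, plus a tag-only sample. Binding signal is a hexamer's read frequency for a factor divided by its frequency in the tag-only sample.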

ERF = biological target: T1, ERF (Homo sapiens, UniProt P50548 1-548)
T1 sequence: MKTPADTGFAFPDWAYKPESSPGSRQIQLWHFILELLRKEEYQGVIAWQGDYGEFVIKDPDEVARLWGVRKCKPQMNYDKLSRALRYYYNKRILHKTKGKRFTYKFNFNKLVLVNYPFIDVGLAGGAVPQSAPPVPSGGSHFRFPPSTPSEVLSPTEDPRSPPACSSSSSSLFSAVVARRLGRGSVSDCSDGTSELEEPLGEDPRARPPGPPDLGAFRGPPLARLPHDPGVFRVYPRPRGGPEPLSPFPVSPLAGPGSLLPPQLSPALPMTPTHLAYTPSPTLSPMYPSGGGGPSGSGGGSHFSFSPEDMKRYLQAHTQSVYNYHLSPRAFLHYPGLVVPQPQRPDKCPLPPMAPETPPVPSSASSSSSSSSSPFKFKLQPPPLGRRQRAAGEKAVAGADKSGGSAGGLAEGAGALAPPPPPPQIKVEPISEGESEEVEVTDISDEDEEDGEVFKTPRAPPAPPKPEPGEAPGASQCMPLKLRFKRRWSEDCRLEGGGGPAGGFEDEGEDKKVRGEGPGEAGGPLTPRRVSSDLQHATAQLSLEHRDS
Summary of the method: as §1

ETV3L = biological target: T2, ETV3L (Homo sapiens, UniProt Q6ZN32 1-361)
T2 sequence: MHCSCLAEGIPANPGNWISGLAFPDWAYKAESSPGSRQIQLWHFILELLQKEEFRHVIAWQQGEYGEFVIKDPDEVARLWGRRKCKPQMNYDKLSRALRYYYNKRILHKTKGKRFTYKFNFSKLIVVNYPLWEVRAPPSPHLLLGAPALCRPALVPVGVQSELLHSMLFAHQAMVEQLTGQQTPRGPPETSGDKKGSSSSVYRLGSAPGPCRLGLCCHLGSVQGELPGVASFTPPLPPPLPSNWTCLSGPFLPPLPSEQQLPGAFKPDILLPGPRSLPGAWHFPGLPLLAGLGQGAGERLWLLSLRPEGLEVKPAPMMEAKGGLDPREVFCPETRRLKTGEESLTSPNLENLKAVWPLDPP
Summary of the method: as §1

ETS2 = biological target: T3, ETS2 (Homo sapiens, UniProt P15036 1-469)
T3 sequence: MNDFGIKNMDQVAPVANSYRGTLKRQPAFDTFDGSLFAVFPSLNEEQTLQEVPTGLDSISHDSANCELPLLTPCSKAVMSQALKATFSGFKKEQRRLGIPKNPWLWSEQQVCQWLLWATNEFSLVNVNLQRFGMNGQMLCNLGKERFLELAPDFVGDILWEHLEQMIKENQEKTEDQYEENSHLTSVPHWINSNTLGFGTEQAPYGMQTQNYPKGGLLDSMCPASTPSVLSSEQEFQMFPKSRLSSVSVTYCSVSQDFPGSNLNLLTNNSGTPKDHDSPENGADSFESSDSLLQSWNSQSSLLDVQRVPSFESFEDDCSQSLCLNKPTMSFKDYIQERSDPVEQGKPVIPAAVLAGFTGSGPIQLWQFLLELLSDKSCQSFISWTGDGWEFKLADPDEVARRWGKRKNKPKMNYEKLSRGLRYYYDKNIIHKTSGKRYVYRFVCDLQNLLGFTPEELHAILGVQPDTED
Summary of the method: as §1

SPDEF = biological target: T4, SPDEF (Homo sapiens, UniProt O95238 1-335)
T4 sequence: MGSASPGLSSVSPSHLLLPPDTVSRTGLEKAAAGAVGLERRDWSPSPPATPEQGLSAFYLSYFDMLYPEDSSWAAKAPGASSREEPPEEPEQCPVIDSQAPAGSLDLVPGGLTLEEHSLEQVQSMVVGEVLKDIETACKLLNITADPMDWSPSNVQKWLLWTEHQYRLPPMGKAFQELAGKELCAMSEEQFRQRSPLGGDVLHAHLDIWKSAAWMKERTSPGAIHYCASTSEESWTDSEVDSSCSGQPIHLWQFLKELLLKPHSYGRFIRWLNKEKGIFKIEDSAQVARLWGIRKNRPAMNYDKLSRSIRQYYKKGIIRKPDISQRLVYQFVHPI
Summary of the method: as §1

ETV7 = biological target: T5, ETV7 (Homo sapiens, UniProt Q9Y603 1-341)
T5 sequence: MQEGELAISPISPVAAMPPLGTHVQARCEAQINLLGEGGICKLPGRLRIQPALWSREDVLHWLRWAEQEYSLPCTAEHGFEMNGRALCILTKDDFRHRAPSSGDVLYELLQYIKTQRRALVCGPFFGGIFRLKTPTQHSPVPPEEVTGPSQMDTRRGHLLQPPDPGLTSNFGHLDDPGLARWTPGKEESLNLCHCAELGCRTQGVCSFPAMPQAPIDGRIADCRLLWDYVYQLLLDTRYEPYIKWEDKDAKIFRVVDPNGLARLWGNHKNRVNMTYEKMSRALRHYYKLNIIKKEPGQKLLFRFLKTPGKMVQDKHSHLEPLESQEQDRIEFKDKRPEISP
Summary of the method: as §1

ELF5 = biological target: T6, ELF5 (Homo sapiens, UniProt Q9UKW6-2 1-255)
T6 sequence: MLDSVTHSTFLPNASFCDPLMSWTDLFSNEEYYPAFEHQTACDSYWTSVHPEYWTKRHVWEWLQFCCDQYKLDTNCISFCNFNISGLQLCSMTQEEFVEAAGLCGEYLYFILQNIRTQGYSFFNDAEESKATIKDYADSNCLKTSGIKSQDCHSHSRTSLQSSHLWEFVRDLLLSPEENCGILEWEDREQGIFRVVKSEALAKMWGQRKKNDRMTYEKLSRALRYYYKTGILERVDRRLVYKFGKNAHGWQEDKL
Summary of the method: as §1

ETV3 = biological target: T7, ETV3 (Homo sapiens, UniProt P41162-2 1-143)
T7 sequence: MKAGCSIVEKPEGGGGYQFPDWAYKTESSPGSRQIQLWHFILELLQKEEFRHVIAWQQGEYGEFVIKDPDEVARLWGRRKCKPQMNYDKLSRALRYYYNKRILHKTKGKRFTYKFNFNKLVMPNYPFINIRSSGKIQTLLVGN
Summary of the method: as §1

ETV6 = ETV6 (Homo sapiens, UniProt P41212 1-452)
Sequence of ETV6 (P41212 whole entry): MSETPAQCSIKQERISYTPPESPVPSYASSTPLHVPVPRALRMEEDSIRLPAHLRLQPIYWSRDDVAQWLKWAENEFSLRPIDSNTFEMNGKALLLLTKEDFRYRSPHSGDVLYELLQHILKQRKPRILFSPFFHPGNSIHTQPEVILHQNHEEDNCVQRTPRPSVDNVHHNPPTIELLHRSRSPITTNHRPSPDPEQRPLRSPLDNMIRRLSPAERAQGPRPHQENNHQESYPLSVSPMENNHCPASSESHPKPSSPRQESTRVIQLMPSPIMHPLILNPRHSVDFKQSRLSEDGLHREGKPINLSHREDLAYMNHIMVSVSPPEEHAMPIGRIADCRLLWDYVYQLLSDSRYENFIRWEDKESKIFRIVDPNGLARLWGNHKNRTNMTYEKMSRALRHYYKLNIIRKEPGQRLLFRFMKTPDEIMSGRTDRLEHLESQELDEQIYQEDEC
Summary of the method: as §1

Which results are given for ACTCGT?
binding signal (ETV1): 1.13 fold enrichment (6-mer frequency, TF over GST control); binding signal (ERF): 1.25 fold enrichment (6-mer frequency, TF over GST control); binding signal (ETV3L): 1.26 fold enrichment (6-mer frequency, TF over GST control); binding signal (ETS2): 1.27 fold enrichment (6-mer frequency, TF over GST control); binding signal (SPDEF): 1.14 fold enrichment (6-mer frequency, TF over GST control); binding signal (ETV7): 1.26 fold enrichment (6-mer frequency, TF over GST control); binding signal (ELF5): 1.24 fold enrichment (6-mer frequency, TF over GST control); binding signal (ETV3): 1.21 fold enrichment (6-mer frequency, TF over GST control); binding signal (ETV6): 1.16 fold enrichment (6-mer frequency, TF over GST control)
